Out of some 5,500 compounds screened, about 2,000 (36%) were called active. Another 18% or so got no clear call; they are omitted. Cut-off read from the data, not from the text of the source: active = normalized growth mostly below about 0.91 (no sharp cut-off); inconclusive = no clear call, values can overlap the other calls; inactive = mostly above about 0.92. Some of the results follow.
Assay: chemical genetic growth profiling, strain panel (AID 1159580);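 note: tested at 20 µM; growth read once vehicle control cultures reached saturation at 30 °C; 1 = growth at the plate median or of vehicle wells; lower values mean less growth of the strain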
Settings: growth OD

Measured: normalized growth

CC(=O)Nc1c(I)cc(I)c(C(=O)O)c1I
inactive: S. cerevisiae deletion strains, locus YJR075W, strain HOC1, active compounds read low 1 | S. cerevisiae deletion strains, locus YKL009W, strain mrt4, active compounds read low 0.978 | S. cerevisiae deletion strains, locus YKL068W, active compounds read low 0.986 | S. cerevisiae deletion strains, locus YKL085W, strain MDH1 (second series), active compounds read low 1.01 | S. cerevisiae deletion strains, locus YKL085W, strain MDH1, active compounds read low 1.01 | S. cerevisiae deletion strains, locus YKL160W, strain elf1, active compounds read low 0.985 | S. cerevisiae deletion strains, locus YKL190W, strain CNB1, active compounds read low 1.02 | S. cerevisiae deletion strains, locus YKR001C, strain vps1, active compounds read low 0.986 | S. cerevisiae deletion strains, locus YKR026C, strain gcn3, active compounds read low 0.975 | S. cerevisiae deletion strains, locus YKR091W, strain srl3, active compounds read low 0.981 | S. cerevisiae deletion strains, locus YLL001W, strain dnm1, active compounds read low 0.953 | S. cerevisiae deletion strains, locus YLL026W, active compounds read low 0.985 | S. cerevisiae deletion strains, locus YLL041C, strain sdh2, active compounds read low 0.972 | S. cerevisiae deletion strains, locus YLR027C, strain aat2, active compounds read low 0.981 | S. cerevisiae deletion strains, locus YLR039C, strain RIC1, active compounds read low 1.01 | S. cerevisiae deletion strains, locus YLR058C, strain SHM2, active compounds read low 0.994 | S. cerevisiae deletion strains, locus YLR102C, strain apc9, active compounds read low 0.991 | S. cerevisiae deletion strains, locus YLR113W, strain HOG1, active compounds read low 1 | S. cerevisiae deletion strains, locus YLR221C, strain rsa3, active compounds read low 1.01 | S. cerevisiae deletion strains, locus YLR258W, strain gsy2, active compounds read low 0.976 | S. cerevisiae deletion strains, locus YLR262C, strain YPT6 (second series), active compounds read low 0.971 | S. cerevisiae deletion strains, locus YLR262C, strain YPT6, active compounds read low 0.954 | S. cerevisiae deletion strains, locus YLR268W, strain sec22, active compounds read low 0.996 | S. cerevisiae deletion strains, locus YLR320W, strain mms22, active compounds read low 0.99 | S. cerevisiae deletion strains, locus YLR330W, strain CHS5, active compounds read low 0.998 | S. cerevisiae deletion strains, locus YLR342W, strain FKS1 (second series), active compounds read low 1.04 | S. cerevisiae deletion strains, locus YLR342W, strain FKS1, active compounds read low 0.978 | S. cerevisiae deletion strains, locus YLR357W, strain rsc2, active compounds read low 1 | S. cerevisiae deletion strains, locus YLR370C, strain arc18, active compounds read low 0.989 | S. cerevisiae deletion strains, locus YLR371W, strain rom2, active compounds read low 0.993 | S. cerevisiae deletion strains, locus YLR384C, strain iki3, active compounds read low 0.98 | S. cerevisiae deletion strains, locus YLR418C, strain cdc73, active compounds read low 0.99 | S. cerevisiae deletion strains, locus YML016C, strain PPZ1, active compounds read low 0.993 | S. cerevisiae deletion strains, locus YML032C, strain rad52, active compounds read low 0.987 | S. cerevisiae deletion strains, locus YML120C, strain ndi1, active compounds read low 0.981 | S. cerevisiae deletion strains, locus YML124C, strain tub3, active compounds read low 0.988 | S. cerevisiae deletion strains, locus YMR058W, strain fet3, active compounds read low 0.989 | S. cerevisiae deletion strains, locus YMR078C, strain ctf18, active compounds read low 0.988 | S. cerevisiae deletion strains, locus YMR125W, strain sto1, active compounds read low 0.96 | S. cerevisiae deletion strains, locus YMR129W, active compounds read low 0.96 | S. cerevisiae deletion strains, locus YMR205C, strain PFK2, active compounds read low 0.977 | S. cerevisiae deletion strains, locus YMR223W, strain ubp8, active compounds read low 0.972 | S. cerevisiae deletion strains, locus YMR231W, strain pep5, active compounds read low 0.982 | S. cerevisiae deletion strains, locus YMR263W, strain SAP30, active compounds read low 1.01 | S. cerevisiae deletion strains, locus YMR307W, strain GAS1, active compounds read low 1.07 | S. cerevisiae deletion strains, locus YNL067W, strain RPL9B, active compounds read low 1 | S. cerevisiae deletion strains, locus YNL071W, strain lat1, active compounds read low 0.987 | S. cerevisiae deletion strains, locus YNL128W, strain TEP1, active compounds read low 1.01 | S. cerevisiae deletion strains, locus YNL153C, strain GIM3, active compounds read low 0.993 | S. cerevisiae deletion strains, locus YNL183C, strain NPR1, active compounds read low 0.968 | S. cerevisiae deletion strains, locus YNL209W, strain ssb2, active compounds read low 0.99 | S. cerevisiae deletion strains, locus YNL233W, strain BNI4, active compounds read low 0.998 | S. cerevisiae deletion strains, locus YNL248C, strain rpa49, active compounds read low 0.992 | S. cerevisiae deletion strains, locus YNL250W, strain rad50, active compounds read low 0.986 | S. cerevisiae deletion strains, locus YNL271C, strain bni1, active compounds read low 0.989 | S. cerevisiae deletion strains, locus YNL298W, strain CLA4, active compounds read low 0.986 | S. cerevisiae deletion strains, locus YNL307C, strain MCK1, active compounds read low 0.987 | S. cerevisiae deletion strains, locus YNL322C, strain KRE1 (second series), active compounds read low 0.971 | S. cerevisiae deletion strains, locus YNL322C, strain KRE1, active compounds read low 1 | S. cerevisiae deletion strains, locus YNR049C, strain mso1, active compounds read low 0.993 | S. cerevisiae deletion strains, locus YNR052C, strain pop2, active compounds read low 0.999 | S. cerevisiae deletion strains, locus YOL006C, strain TOP1, active compounds read low 1.02 | S. cerevisiae deletion strains, locus YOL012C, strain htz1 0.771 | S. cerevisiae deletion strains, locus YOL147C, strain pex11, active compounds read low 0.992 | S. cerevisiae deletion strains, locus YOR001W, strain rrp6, active compounds read low 0.976 | S. cerevisiae deletion strains, locus YOR061W, strain CKA2, active compounds read low 1 | S. cerevisiae deletion strains, locus YOR069W, strain VPS5, active compounds read low 0.988 | S. cerevisiae deletion strains, locus YOR070C, strain gyp1, active compounds read low 0.988 | S. cerevisiae deletion strains, locus YOR080W, strain dia2, active compounds read low 0.975 | S. cerevisiae deletion strains, locus YOR083W, strain WHI5, active compounds read low 0.984 | S. cerevisiae deletion strains, locus YOR106W, strain vam3, active compounds read low 0.964 | S. cerevisiae deletion strains, locus YOR136W, strain idh2, active compounds read low 0.987 | S. cerevisiae deletion strains, locus YOR144C, strain elg1, active compounds read low 0.995 | S. cerevisiae deletion strains, locus YOR184W, strain ser1, active compounds read low 0.969 | S. cerevisiae deletion strains, locus YOR231W, strain MKK1, active compounds read low 1.02 | S. cerevisiae deletion strains, locus YOR265W, strain rbl2, active compounds read low 0.98 | S. cerevisiae deletion strains, locus YOR270C, strain vph1, active compounds read low 0.951 | S. cerevisiae deletion strains, locus YOR290C, strain snf2, active compounds read low 1 | S. cerevisiae deletion strains, locus YOR316C, strain cot1, active compounds read low 0.991 | S. cerevisiae deletion strains, locus YPL051W, strain arl3, active compounds read low 0.981 | S. cerevisiae deletion strains, locus YPL055C, strain LGE1, active compounds read low 1.05 | S. cerevisiae deletion strains, locus YPL078C, strain atp4, active compounds read low 0.961 | S. cerevisiae deletion strains, locus YPL106C, strain sse1, active compounds read low 0.981 | S. cerevisiae deletion strains, locus YPL240C, strain hsp82, active compounds read low 0.972 | S. cerevisiae deletion strains, locus YPL241C, strain CIN2, active compounds read low 1.01 | S. cerevisiae deletion strains, locus YPL256C, strain CLN2, active compounds read low 1.02 | S. cerevisiae deletion strains, locus YPR119W, strain clb2, active compounds read low 0.986 | S. cerevisiae deletion strains, locus YPR141C, strain kar3, active compounds read low 0.981 | S. cerevisiae deletion strains, locus YPR163C, strain tif3, active compounds read low 0.997 | S. cerevisiae deletion strains, locus YPR167C, strain met16, active compounds read low 0.983 | S. cerevisiae deletion strains, strain wtn01, active compounds read low 0.986 | S. cerevisiae strains, strain wild type, active compounds read low 1.05

Source: PubChem BioAssay AID1159580 (chemical genetic matrix, 2015)
